# Reference: article PMC4336329 (PLoS ONE, 2015)
# Among all 310,000 compounds or so, about 14,000 (4.5%) showed an effect of 50% or more. The effect is printed as a negative number. What follows is part of a selection rich in strong results, with near analogues and random picks from the rest.
# Molecular target: human ether-à-go-go-related gene (hERG) potassium channel (human, UniProt Q12809)
# Assay: primary screen, population patch clamp on CHO cells stably expressing hERG; higher = less effect of the substance
# 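Further: peak tail current of the secondary pulse compared with the same well before compound.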
# Sequence of human ether-à-go-go-related gene (hERG) potassium channel (Q12809 whole entry, looked up): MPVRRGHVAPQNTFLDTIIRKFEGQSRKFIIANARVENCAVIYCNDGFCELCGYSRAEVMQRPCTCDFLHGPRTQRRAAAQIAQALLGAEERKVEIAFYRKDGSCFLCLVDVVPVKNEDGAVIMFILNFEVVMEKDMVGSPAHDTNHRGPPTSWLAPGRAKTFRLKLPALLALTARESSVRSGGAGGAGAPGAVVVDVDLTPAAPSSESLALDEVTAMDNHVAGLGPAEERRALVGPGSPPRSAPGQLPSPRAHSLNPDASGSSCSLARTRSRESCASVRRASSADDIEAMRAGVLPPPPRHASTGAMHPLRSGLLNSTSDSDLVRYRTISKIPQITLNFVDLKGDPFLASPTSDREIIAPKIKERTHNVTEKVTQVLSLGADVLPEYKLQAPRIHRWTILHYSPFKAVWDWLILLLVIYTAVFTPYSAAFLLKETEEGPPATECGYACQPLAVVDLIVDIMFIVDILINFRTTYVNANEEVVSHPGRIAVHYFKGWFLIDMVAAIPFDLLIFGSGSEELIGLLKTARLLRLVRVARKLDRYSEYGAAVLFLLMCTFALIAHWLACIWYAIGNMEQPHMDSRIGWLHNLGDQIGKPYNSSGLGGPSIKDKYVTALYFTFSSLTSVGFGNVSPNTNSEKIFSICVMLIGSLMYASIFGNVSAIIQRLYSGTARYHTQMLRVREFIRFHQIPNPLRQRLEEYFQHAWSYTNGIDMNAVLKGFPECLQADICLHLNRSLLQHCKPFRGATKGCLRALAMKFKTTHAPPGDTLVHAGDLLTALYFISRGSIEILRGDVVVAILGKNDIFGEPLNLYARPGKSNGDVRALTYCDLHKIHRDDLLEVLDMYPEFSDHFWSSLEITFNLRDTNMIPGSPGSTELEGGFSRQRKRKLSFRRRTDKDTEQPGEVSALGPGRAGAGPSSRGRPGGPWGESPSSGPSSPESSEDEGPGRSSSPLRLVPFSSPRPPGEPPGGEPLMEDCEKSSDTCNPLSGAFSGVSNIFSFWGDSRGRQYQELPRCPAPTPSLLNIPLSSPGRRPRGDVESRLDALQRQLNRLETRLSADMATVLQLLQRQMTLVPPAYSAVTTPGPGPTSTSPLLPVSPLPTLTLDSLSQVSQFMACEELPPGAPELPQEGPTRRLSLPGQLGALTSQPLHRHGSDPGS
row,Compound,"hERG current change (%, negative = inhibition) at 10uM [%]"
1,O=C(c1cnc(-c2ccc(Cl)cc2)s1)c1ccc(Cl)cc1Cl,5.71
2,O=C(CSc1nnc(-c2ccc(S(=O)(=O)N3CCOCC3)cc2)o1)c1ccccc1F,1.84
3,CCN(CC)S(=O)(=O)c1ccc(N2CCOCC2)c(NC(=O)c2ccccc2F)c1,-15.8
4,O=C1C2CCCCN2C(=O)N1CCCN1CCN(c2ccc(F)cc2)CC1 (stereo not shown),-34.8
5,CCN1CCN(c2ccc([N+](=O)[O-])cc2S(=O)(=O)N2CCOCC2)CC1,-43.9
6,CCn1c(COc2ccc(C(C)C)cc2)nnc1SCC(=O)Nc1nccs1,-7.75
7,O=C(CN1CCCCCC1)Nc1c(Cl)cc(Cl)cc1Cl,-5.28
8,C=CCN1C(=O)C(CC(=O)Nc2ccc(OCCC)cc2)N(CCCN2CCN(Cc3ccccc3)CC2)C1=S (stereo not shown),-38.7
9,CCc1ccc(CN(C)C(C)C(=O)NCc2ccccc2)cc1 (stereo not shown),-23.5
10,Cn1c(NNC(=O)c2cccc3ccccc23)cc(=O)n(C)c1=O,6.73
11,Cc1ccc(-c2nc(CS(=O)CC(=O)NCCCN3CC(C)CC(C)C3)c(C)o2)cc1 (stereo not shown),-19.9
12,COc1ccccc1NC(=O)COc1ccccc1,10.9
13,O=[N+]([O-])c1ccccc1S(=O)(=O)N1CCN(Cc2ccccc2)CC1,-34.6
14,Cc1cccc(OCC(=O)Nc2ccc(N3CCN(C(=O)c4ccccc4)CC3)cc2)c1C,3.45
15,Cc1nc2ccc([N+](=O)[O-])cc2c(=O)n1Cc1ccc(F)cc1,-26.2
16,CC(=O)N1CCN(CC(=O)Nc2ccc([N+](=O)[O-])cc2Br)CC1,-75.3
17,N#Cc1nc(COc2ccccc2)oc1NCCN1CCOCC1,-11.3
18,CCOc1ccc(C(=O)Nc2ccc(CN3CCOCC3)cc2)cc1Br,-46.6
19,CSc1ccc(/C=N\NC(=O)CNc2ccc(C)cc2)cc1,-2.08
20,COc1ccccc1/C=C/C=N/NC(=O)CN1CCN(S(=O)(=O)c2ccc(C)cc2)CC1,-50.2
21,COc1ccc(C(=O)Nc2ccc3c(c2)nc(CN2CCN(C(C)=O)CC2)n3C)cc1,-0.777
22,COc1ccc(-c2cnc3n2CCCCC3)cc1,-33.1

row,Compound,"hERG current change (%, negative = inhibition) at 10uM [%]"
1,CCCCN(CCCC)CCNC(=O)c1cn(CC)c2ccc(S(=O)(=O)N3CCc4ccccc4C3)cc2c1=O,-78.8
2,CC(C)CSC1=NSC2=NC(=O)/C(=C\c3cccs3)C(=N)N12,20.2
3,CN(CCc1ccccn1)Cc1ccc(Cl)cc1Cl,-64.3
4,C=C1CCC[C@]2(C)C[C@H]3OC(=O)C(CN4CCOCC4)[C@H]3C[C@@H]12 (stereo partly shown),17.7
5,Cc1oc2c(c(C)cc3oc(=O)c(CC(=O)N[C@H](C(=O)O)C(C)C)c(C)c32)c1C,15.2
6,Cn1c(=O)c2c(nc(CN3CCN(Cc4ccccc4)CC3)n2Cc2cccc(Cl)c2)n(C)c1=O,-59.2
7,CC1CCC2(CC1)NC(=O)N(CC(=O)N(Cc1ccccc1)C(C)(C)C)C2=O (stereo not shown),10.6
8,Cc1nc(NCc2ccc(S(N)(=O)=O)cc2)c2c(C)c(C)sc2n1,2.83
9,O=c1cccccc1NCc1ccccc1,-17.3
10,COC(=O)c1ccc(COC(=O)CNC(=O)CNC(=O)c2ccc(OC)cc2)cc1,-6.8
11,Cc1ccc(C)c(C(C)NC(=O)C2CCCO2)c1 (stereo not shown),17.6
12,COc1ccc(NS(=O)(=O)c2ccc(OCC(=O)N3CCOCC3)cc2)cc1Cl,8.46
13,O=C(CSc1nnnn1-c1ccc2c(c1)OCCO2)N1CCN(C(=O)c2ccco2)CC1,-16.6
14,COc1ccc(-c2cc(C)no2)cc1S(=O)(=O)N1CCN(c2ccccc2F)CC1,3.36
15,COc1ccc(C(CC(=O)N2CCOCC2)c2c(OC)cc(OC)c3c(-c4ccccc4)cc(=O)oc23)cc1 (stereo not shown),12
16,CCOC(=O)N1CCN(CC(=O)Nc2ccc(C)c(Br)c2)CC1.Cl,-16.1
17,Cc1cccc(Cn2cccc2/C=C2/C(=N)N3C=CSC3=NC2=O)c1,-1.72
18,C[C@H](CCC(=O)O)[C@H]1CC[C@H]2[C@@H]3CC[C@@H]4C[C@H](O)CC[C@]4(C)[C@H]3C[C@H](O)[C@]12C,11.8
19,CCc1nnc(NC(=O)C2CC(=O)N(c3ccc4c(c3)OCCO4)C2)s1 (stereo not shown),4.32
20,COc1cccc(-n2c(Cc3cc(=O)[nH]c(=O)[nH]3)nnc2SCC(=O)N2CCCCCC2)c1,0.34
21,CCOC(=O)C1CCN(C(=O)c2cc3c(-c4ccc(OC)c(OC)c4)nn(C)c3s2)CC1,-17
22,Cc1ccccc1Nc1nc(N2CCOCC2)nc(N2CCOCC2)n1.Cl,14

row,Compound,"hERG current change (%, negative = inhibition) at 10uM [%]"
1,O=C(NCc1ccco1)c1cccc(S(=O)(=O)N2CCCCC2)c1,-24.7
2,CCOC(=O)c1ccc(-n2c(CN3CCOCC3)nc3ccc([N+](=O)[O-])cc3c2=O)cc1,1.65
3,CC(=O)N(CC(=O)O)c1ccccc1C(=O)O,12
4,Cn1cc(CNCc2cnc3ccccn23)c(-c2ccc(Oc3ccccc3)cc2)n1,-50
5,CC1(C)CC(=O)C(Sc2ccccc2[N+](=O)[O-])=C(O)C1,4.99
6,CCN(CC)C(=O)C1CCN(Cc2ccc(OCc3ccccc3)c(OC)c2)CC1.O=C(O)C(=O)O,-32
7,Cc1ccccc1CS(=O)(=O)Cc1ccc(C(=O)NCCCN2CC(C)CC(C)C2)o1 (stereo not shown),-36.1
8,Cc1c(CN2CCc3c([nH]c4ccccc34)C2CC(C)C)cnn1C (stereo not shown),-36
9,Cc1ccc(S(=O)(=O)Nc2ccc(-c3ccc4nncn4n3)cc2)cc1,-9.23
10,CCN(c1ccc(OC)cc1)S(=O)(=O)c1ccc2c(c1)CC(C)N2C(=O)C1CC1 (stereo not shown),19.5
11,N#Cc1cc(NC2CCCC2)c([N+](=O)[O-])cc1C#N,-5.68
12,CCOc1ccc(/C(O)=C2/C(=O)C(=O)N(CCN(C)C)C2c2ccccc2)cc1Cl (stereo not shown),-5.2
13,CCc1ccc(-n2c(=O)c3ccc(C(=O)NCCc4ccccc4)cc3n(CC(N)=O)c2=O)cc1,14.6
14,CCCCOc1ccc(-c2nnc(N)s2)cc1,2.84
15,O=C(Nc1cc(S(=O)(=O)N2CCOCC2)ccc1Oc1ccc(F)cc1)C1=COCCO1,-69.8
16,Fc1ccc2c(c1)C1C=CCC1C(c1cc3c(cc1Br)OCO3)N2 (stereo not shown),4.83
17,CCC(c1nnnn1Cc1cccs1)N1CCN(C(=O)c2ccco2)CC1 (stereo not shown),-36.5
18,O=C(NCCCN1CCCCC1)c1ccc2c(c1)NC(=O)c1ccccc1S2,-13.7
19,COc1ccc2c(CCNC(=O)c3ccco3)c[nH]c2c1,-1.53
20,CC1CCN(C(=O)C2CCCN(S(=O)(=O)c3cccc4nsnc34)C2)CC1 (stereo not shown),-27.8
21,CC(=O)/C(C(=N)N1CCN(C(c2ccccc2)c2ccccc2)CC1)=C(\C)O,8.3
22,NNC(=O)CCN1CCN(C(c2ccccc2)c2ccccc2)CC1,-7.7

row,Compound,"hERG current change (%, negative = inhibition) at 10uM [%]"
1,COc1nc(Oc2ccc(=O)n(C)n2)nc(N(C)C)n1,0.595
2,CC(C)(C)c1ccc(OCCCNC2CCCC2)cc1.O=C(O)C(=O)O,-54.5
3,CC(Nc1nc(N2CCCC2)nc2ccccc12)c1ccccc1 (stereo not shown),-79.2
4,CCCCSCCCNC(=O)c1cn(CC)c2ccc(S(=O)(=O)N3CCOCC3)cc2c1=O,-44.9
5,CCOc1ccccc1N1CCN(C(=O)CNC(=O)c2ccccc2F)CC1,-51.1
6,O=C(Nc1cccc(-c2cccc(F)c2)c1)C1CCN(C2CCC2)CC1,-71.5
7,O=C(CCN1CCN(c2ccc(Cl)cc2)CC1)Nc1ccccc1F,-34
8,Cl.c1ccc(CN2CCOCC2)cc1,22
9,COc1ccccc1CC(=O)N1CCCC(CCC(=O)NCc2ccccc2F)C1 (stereo not shown),2.97
10,CN1CCN(C(=O)c2ccc(CS(=O)Cc3ccc(Cl)cc3)o2)CC1 (stereo not shown),13.1
11,COc1ccccc1CNC(=O)CN1CCC(n2cnc3cc(F)ccc32)CC1,-66
12,CCOc1ccc(NC(=O)NCC2CCN(c3ccc(OC)cc3)C2)cc1 (stereo not shown),-7.35
13,O=C1CN(C(=O)c2cc3ccccc3oc2=O)C(c2ccc(F)cc2)c2cc(Br)ccc2N1 (stereo not shown),-68.6
14,O=C(NCC(=O)N1CCC2(CC1)NCCc1[nH]cnc12)c1cccc(Cl)c1,12.5
15,Cc1cccc(CN2CCc3c([nH]c4ccccc34)C2)c1,-33.4
16,O=C1OC(c2ccc3c(c2)OCO3)N(C(=O)c2ccc(Cl)c(Cl)c2)c2ccccc21 (stereo not shown),15.1
17,COc1ccccc1NC(=O)CN1CCN(CC(=O)Nc2ccc(OC)c(OC)c2)CC1,-24.4
18,COc1cccc2c(=O)cc(C)n(CC(=O)Nc3ccc(C)c(C)c3)c12,-5.88
19,O=C(COC(=O)CCc1nc2ccccc2s1)NC(=O)NCc1ccco1,-11.4
20,CCNC(=O)N1CCCC(C(=O)c2ccc3cc(OC)ccc3c2)C1 (stereo not shown),-22.5
21,O=C(CCn1cccc1)Nc1cccc(F)c1,0.101
22,CCc1nc(N2CCN(C(=O)c3ccco3)CC2)c2oc3ccccc3c2n1.Cl,-64.8
